Source: PubChem BioAssay AID2314 (National Center for Advancing Translational Sciences (NCATS), 2010)
Screen size: about 300,000 compounds; about 37,000 (12%) were called active. For the sample, actives were picked, then their nearest neighbours and some compounds at random. Unmarked numbers belong to inactive results. Rule as the data show it: active = max response mostly above about 13% (no sharp cut-off); inactive = mostly below about 14%.

assay: Cycloheximide Counterscreen for Small Molecule Inhibitors of Shiga Toxin; conditions: cell reporter, cycloheximide protein synthesis inhibition counterscreen; hits give high values; also: read at 38.3 µM for the half of the compounds with a filed dose; 0% is about no effect

| SMILES | max response |
| --- | --- |
| CCc1cccc(C)c1NS(=O)(=O)c1cc(Br)cnc1N | -7.68% |
| COc1ccc(/C=C/C(=O)c2cc(Br)ccc(=O)c2O)cc1 | -1.31% |
| O=C(CSC1=NCCS1)Nc1nc(-c2ccccc2)cs1 | 35.3% (active) |
| COCCCNC(=S)N1CCN(c2nc(-c3cccc(OC)c3)cs2)CC1 | 9.62% |
| CC(=O)c1cccc(NC(=O)c2ccncc2)c1 | 7.01% |
| Cc1c(S(=O)(=O)N2CC(C)CC(C)C2)c(=O)n(C)c(=O)n1C (configuration not stated) | -2.35% |
| Cc1cccc(Nc2nc3c(S(=O)(=O)c4ccccc4)nnn3c3ccccc23)c1C | -2.93% |
| CCN(CC(=O)Nc1ccc2c(c1)OCO2)S(=O)(=O)c1ccccc1 | -0.651% |
| CCC(C)[C@H](NC(=O)N1CCn2c1nc1ccccc12)C(=O)NCc1ccc(OC)cc1 (some centres not stated) | 7.87% |
| CC(C)c1nnc(NC(=O)C2CC(=O)N(CCc3ccc(F)cc3)C2)s1 (configuration not stated) | -6.02% |
| O=C(CSc1ccc(-c2ccc(F)cc2)nn1)Nc1ccc2c(c1)OCCO2 | 10.9% |
| CCOc1ccc2nc(NC(=O)c3cc([N+](=O)[O-])ccc3N3CCOCC3)sc2c1 | 11.9% |
| CC(=O)N/N=C(\C)c1ccc(Br)cc1Br | -2.79% |
| CCOc1cc(NC(=S)NCCCN(C)C)c(OCC)cc1NC(=O)C1CC1 | -1% |
| CCCCCC(=O)Nc1ccc(S(=O)(=O)Nc2ccc(Cl)nn2)cc1 | 5.65% |
| Cc1nc2nc(C)c(NS(=O)(=O)c3ccc(C(C)(C)C)cc3)c(=O)n2[nH]1 | 1.21% |
| COc1ccc2c(-c3ccccc3)cc(SCC(=O)N(C)C3CCS(=O)(=O)C3)nc2c1 (configuration not stated) | -1.72% |
| O=C(CCCn1c(SCC(=O)c2ccc(F)cc2)nc2ccccc2c1=O)NCc1ccco1 | -0.158% |
| CC(C)(C)OC(=O)NNc1c2ccccc2nc2ccccc12 | 11.3% (active) |

| SMILES | max response |
| --- | --- |
| CC(=O)[C@@]12O[C@@H]1C[C@H]1[C@@H]3CC[C@H]4C[C@@H](O)CC[C@]4(C)[C@H]3CC[C@@]12C | -5.5% |
| COC(c1ccccc1)c1nnc(CCC(=O)N2CCN(CCOc3ccccc3)CC2)o1 (configuration not stated) | -3.13% |
| Cc1ccc(CN(CC(=O)NC2CCCCC2)C(=O)c2csnn2)cc1 | -2.39% |
| Cc1ccc(NC(=O)NCC(c2cccnc2)N2CCOCC2)cc1 (configuration not stated) | -4.08% |
| COc1cccc(OC)c1C(=O)Nc1ccc2c(c1)n(C)c(=O)n2C | -0.414% |
| CCC1C(=O)NCCN1C(=O)c1ccc2nc(Cc3ccc(OC)cc3)oc2c1 (configuration not stated) | 16.3% |
| COc1ccc(-n2cc(CNC3CCOCC3)c(-c3cccc(F)c3)n2)cc1 | 1.41% |
| CS(=O)(=O)N(CC(=O)N1CCOCC1)c1cccc(Cl)c1Cl | 4.45% |
| CCc1ccc(-c2cc(C(=O)NCc3ccco3)c3ccccc3n2)s1 | 14.1% |
| O=C(c1ccc(Cl)cc1)c1cnc(Nc2ccccc2)s1 | 8.33% |
| CN(c1ccccc1)S(=O)(=O)c1ccc(Cl)c(C(=O)NCCc2c[nH]c3ccccc23)c1 | -2.81% |
| COc1ccc(S(=O)(=O)NNC(=O)Nc2ccc(C)cc2)c(OC)c1 | 0.87% |
| O=c1c(-c2ccccc2)cnc2n1CCS2 | -4.67% |
| COc1ccc([N+](=O)[O-])cc1NC(=O)CCc1ccccc1 | -3.85% |
| Brc1ccc(-c2csc(N/N=C/c3ccc4c(c3)OCO4)n2)cc1 | 17.6% |
| CC(CNC(=O)c1ccc(Br)o1)NC(=O)c1ccc(Br)o1 (configuration not stated) | -3.59% |
| CCOc1ccc(NC(=S)N2CCC(NC(=O)c3ccccc3)CC2)cc1 | -1.64% |
| Cc1ccc(OCc2cc(C(=O)N(C)CCc3ccccc3)no2)cc1C | 62.4% (active) |
| CCC(=O)Nc1ccc(C(=O)Nc2ccc3c(c2)C(=O)N(CC2CCCO2)C3=O)cc1 (configuration not stated) | -2.89% |

| SMILES | max response |
| --- | --- |
| Cn1cc(Cl)c(C(=O)NNC(=S)Nc2cccc(Cl)c2)n1 | 42% (active) |
| CN1C(=O)/C(=C\c2cc(Br)cs2)c2ccccc21 | 46.4% (active) |
| Cc1cccc(NC(=O)c2cc(S(=O)(=O)N3CCC4(CC3)OCCO4)ccc2F)c1 | -1.02% |
| C[n+]1cc(-c2ccccc2)oc1-c1ccccc1 | 52.4% (active) |
| COc1cc(CN2CCCN(C)CC2)c([N+](=O)[O-])cc1OC | -2.2% |
| Cc1nn(-c2ncc(C(F)(F)F)cc2Cl)c(=O)n1-c1ccccc1 | 0.461% |
| NC(=O)c1oc2ccccc2c1NC(=O)Cc1ccccc1 | -2.17% |
| O=C(Nc1ccc(-c2cscn2)cc1)C1CCCN(Cc2ccc(CO)o2)C1 (configuration not stated) | 10.2% |
| Cc1cccc(-n2cnc(C(=O)Nc3cccnc3)c2)n1 | 25.5% (active) |
| Cc1nn(Cc2ccc(C(=O)N3N=C(C(F)F)CC3(O)C(F)F)cc2)c(C)c1[N+](=O)[O-] (configuration not stated) | -2.42% |
| CC(C)OC(=O)c1sc2nc3c(cc2c1N)C(=O)CCC3 | 19.5% (active) |
| COc1ccc2cc(C(=O)O)n(CC(=O)c3ccccc3)c2c1 | -1.7% |
| CCCCN1C(=O)/C(=C(/C#N)C(N)=O)c2ccccc21 | -9.26% |
| O=C(/C=C/c1cn(-c2ccccc2)nc1-c1ccc2c(c1)OCCO2)NCCCN1CCOCC1 | 13.7% |
| C=C(C)CSc1nc(N)c2c3c(sc2n1)CCC3 | 18.4% (active) |
| Cc1cccc(C(=O)N2CCCN(C(=O)c3cccc(C)c3)CC2)c1 | -1.57% |
| CCN1/C(=C\c2ccc3ccccc3[n+]2CC)Sc2cc(C)ccc21 | 1.19% |
| O=C(/C=C/c1ccc(Cl)cc1)NCCCn1ccnc1 | 13.1% (active) |
| Cc1cc(C)nc(N2CCN(c3ncnc4c3oc3ccccc34)CC2)n1 | 10.4% |
